PubChem BioAssay (NCI)
The panel holds about 83,000 compounds, 20% with a hit somewhere; the sample as a whole holds those more often.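 96-well plates, one dose, 48 hours. Percent growth reported; active if below 10.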 A number with no mark means an inactive call. The source made the active and inactive calls.

system: MDA-MB-468 breast; experiment: NCI-60 one-dose screen, 48 h (100 = growth as untreated, 0 = no growth, -100 = all killed); conditions: 10 µM unless noted

SMILES	growth
CCOC1(OCC)OC(c2ccccc2)=C(C#N)C(/C=C\c2ccccc2)C1(OCC)OCC (stereo not given)	56.7%
CSc1nn2c(-c3cc4cc(Br)ccc4oc3=O)ccnc2c1C#N	109%
CCOC(=O)c1nc2c3ccccc3cnn2c1C(=O)c1ccc(OC)cc1	105%
C=CCNc1nnc(C)s1	104%
COC(=O)C(Cc1ccccc1)NS(=O)(=O)/N=C1\NC(=O)NC1=C(Cl)Cl (stereo not given)	16.3%
CCc1c(C)c2ccc(O)c(-c3cc(-c4ccccc4)c(C#N)c(=O)[nH]3)c2oc1=O	102%
Nc1nnc2cc(Cl)ccc2n1	101%
O=C(CN1CCN(c2cc(=O)n(-c3ccccc3)c3ccccc23)CC1)Nc1ccc(F)cc1	9.45% (active)
O=C(CCN1CCCCC1)c1ccc(Cl)cc1	94.3%
CCOC(=O)c1cc(C#N)n2ncc3ccccc3c12	87.9%
Oc1ccccc1/C=N/NC(=S)NC1CC2C=CC1C2 (stereo not given)	73.1%
CCn1c(SCC(=O)N/N=C(\C)c2ccc(Cl)cc2)nc2c1c(=O)n(C)c(=O)n2C	96.6%
COc1ccc(OC)c(/C=C2\Oc3cc(OCCCN4CCCC4)ccc3C2=O)c1	77.7%
COc1cc(-c2nc3sc4c(c3c(=O)[nH]2)CCCCCC4)cc(OC)c1OC	20%
O=C(CN1CCOCC1)NNc1ncnc2ccccc12	55.9%
COc1ccccc1C(OC(C)=O)OC(C)=O	98%
COc1cc(-c2nn(C(C)(C)C)cc2-c2ccnc(NCCCNS(=O)(=O)c3ccc(Cl)cc3)n2)ccc1Cl	63.7%
CCOC(=O)C(=CCC(C)C)C(=O)OCC	98%
C=CCC(CCCC)(C(=O)OCC)C(=O)OCC	107%
COc1cc2cc(Oc3ccc(NC(=O)Nc4ccc(Cl)c(C(F)(F)F)c4)cc3)c(C)nc2cc1OCCN1CCCCC1	-72.3% (active)

SMILES	growth
Cc1ccc2nc(NC(=O)CSc3nc(-c4ccccc4)c(C#N)c(=O)n3Cc3ccccc3)sc2c1	102%
COC(=O)c1c2c(n3ccc(C)cc13)C(=O)c1ccccc1C2=O	86.3%
CCCCCCCC/C=C\CCCCCCCCOc1ccc(CC(=O)NCC[N+]2(C)CCOCC2)cc1	43.9%
O=C1c2cccnc2C(=O)c2c1c(C(=O)NCCCN1CCCCC1)c1ccccn21	-73.9% (active)
Cc1ccccc1NS(=O)(=O)c1cccc(C(=O)Nc2ccc(Br)cc2)c1	-2.56% [25 µM] (active)
Cc1c(C(=O)NO)sc2ncnc(Nc3ccc(NC(=S)Nc4ccccc4)cc3)c12	104%
O=C1Cc2cc(CCN3CCN(CCOCCO)CC3)c(Cl)cc2N1Cc1ccc(-c2ccccc2-c2nn[nH]n2)cc1	82.7%
O=C(Nc1cccnc1Nc1ccc(Cl)cc1)c1cn(Cc2ccc(F)cc2)nn1	99.5%
O=C1COc2ccccc2C(=O)N1CCCCNc1ccccc1	94.5%
COc1cc(CNC(=O)CCCC/C=C/C(C)C)ccc1OCc1nnc(Nc2ccccc2F)o1	58.9%
N#Cc1c(N)sc(=S)c2c1CCCC2	110%
COc1ccc(/C=C/C(=O)c2ccc(Oc3ncnc4ccccc34)cc2)cc1OC	28.4%
Cc1ccnc(Nc2nc3ccccc3[nH]2)n1	119%
c1ccc(-c2nc(Nc3ccc(-c4nc5ccccc5[nH]4)cc3)nc(N3CCOCC3)n2)cc1	-62.7% (active)
Cc1cc(O)c2c(c1)C(=O)c1cc(O)cc(O)c1C2=O	73.2%
Cn1cnc([N+](=O)[O-])c1Sc1ncn[nH]1	73.5%
CN1C(=O)CNC(=O)[C@H](NC(=O)c2nc3ccccc3cc2O)CSSC[C@H]1C(=O)NCCc1nc2ccccc2cc1O	16%
COc1cccc(/C=C/C(=O)c2cc3c(N)c(C(=O)Nc4cccc(Cl)c4C)sc3nc2C)c1	-7.04% (active)
O=C(NC1CCC(Br)CC1)C1CCCC(S(=O)(=O)NC2CCCCC2)C1 (stereo not given)	-3.64% [25 µM] (active)
CCN(CC)CCCC(Nc1c2ccc(Cl)cc2nc2ccc(OC)cc12)c1ccc(Cl)cc1 (stereo not given)	-78.5% (active)
